The results in this text go back to PubChem BioAssay (Tox21).

A number with no mark means an inactive call. Inconclusive results are not listed. Active and inactive are the calls of the source. Unless noted, calls follow the shape of the dose curve; as a rule, active = well fitted curve in the direction sought with a large enough effect in the repeat runs; inconclusive = weak or mixed curves; inactive = no such curve, though single readings can be large; an effect the other way counts as inactive or inconclusive.

Experiment [1] can be described thus: qHTS assay to identify small molecule agonists of the estrogen receptor alpha (ER-alpha) signaling pathway in the presence of an antagonist - cell viability counter screen (AID 1259386).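 Also: cells exposed to compounds for 22 h at 37 °C before the viability read; nearly all actives have a fitted effect of over 30% in size.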 Also: potency is read from the fitted curve at half-maximal effect. As to activity change, negative = cytotoxicity: series mostly up to about 92 µM. Put shortly: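 VM7Luc4E2, stripped-serum pre-culture 5 d; 24hr plating; +ICI-182,780 10.0nM final; cpds 15 conc, 22hr, 37C/5% CO2; CellTiter-Fluor added at 21hr, fluorescence 1hr later.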
On the technique in general: qHTS replaces the single test concentration by a dilution series.

The target in experiment [2] is Progesterone receptor (Homo sapiens) (UniProt P06401). Kind of experiment: qHTS assay to identify small molecule agonists of the progesterone receptor (PR) signaling pathway (AID 1346784; calls by dose curve; also: nearly all actives have a fitted effect of over 30% in size). Put shortly:
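Agonist mode, quantitative HTS format in a HEK 293T line expressing a UAS-controlled beta-lactamase reporter; 16 hr compound exposure at 37C in 2% charcoal-stripped FBS, then LiveBLAzer B/G FRET fluorescence.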

The target is the same in experiment [3]. Kind of experiment: qHTS assay to identify small molecule antagonists of the progesterone receptor (PR) signaling pathway (AID 1346795; active = well fitted inhibition curve with a large enough effect in the signal ratio in the repeat runs, not every such curve was filed as active; the % refers to the signal ratio). Put shortly:
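HEK293T PR-UAS-bla reporter cells in charcoal-stripped serum (2%) received compound after a 6 hr settling period, followed by R5020 agonist at 1 nM final; 16 hr incubation preceded the FRET substrate step and fluorescence measurement.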

The nature of experiment [4]: qHTS assay to identify small molecule antagonists of the progesterone receptor (PR) signaling pathway - cell viability counter screen (AID 1346798). Also: series mostly up to about 92 µM; nearly all actives have a fitted effect of over 50% in size. Put shortly: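 Same-well multiplex: after 16 hr at 37C with compound and R5020 stimulation, HEK293T cells carrying a UAS-bla reporter received LiveBLAzer substrate (2 hr RT), then CellTiter-Glo (30 min RT) for luminescent viability.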

The nature of experiment [5]: qHTS assay to identify small molecule agonists of the progesterone receptor (PR) signaling pathway - cell viability counter screen (AID 1346799; calls by dose curve; also: nearly all actives have a fitted effect of over 45% in size). Put shortly: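 Counter screen for cytotoxicity: compound-treated PR-UAS-bla HEK293T cells (16 hr, 37C, 5% CO2) were assayed with CellTiter-Glo, luminescence measured after 30 min at room temperature.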
Experiment [6] in a line: qHTS assay to identify small molecule antagonists of the TGF-beta/Smad signaling pathway - cell viability counter screen (AID 1346824). Also: nearly all actives have a fitted effect of over 50% in size. Put shortly: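 Cytotoxicity counter-screen run in the same wells as the beta-lactamase Smad reporter read: CellTiter-Glo luminescence after 30 min at room temperature. HEK 293T SBE-bla cells had 5 hr compound exposure at 37 C with TGF-beta1 (0.25 ng/mL stock).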

Experiment [7] is described as follows: qHTS assay to identify small molecule agonists of the TGF-beta/Smad signaling pathway - cell viability counter screen (AID 1346829). Also: top concentration of the series differs between compounds; nearly all actives have a fitted effect of over 45% in size. Put shortly: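 CellTiter-Glo luminescence readout; SBE-bla HEK 293T cells, overnight plating, compound 5 hr at 37 C/5% CO2, then bla substrate 2 hr RT, then CellTiter-Glo 30 min RT.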
Experiment [8] in a line: qHTS assay to identify small molecule agonists of the TGF-beta/Smad signaling pathway (AID 1346859; active = well fitted activation curve with a large enough effect in the signal ratio in the repeat runs, not every such curve was filed as active; the % refers to the signal ratio; also: series mostly up to about 77 µM). Put shortly: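 Smad-responsive beta-lactamase reporter cells (HEK 293T) received compounds from DMSO stocks after overnight attachment, were incubated 5 hr, then treated 2 hr with FRET substrate before dual-emission fluorescence measurement (405 nm excitation).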
Experiment [9] deals with Thyrotropin-releasing hormone receptor (Homo sapiens) (UniProt P34981). Kind of experiment: qHTS assay to identify small molecule antagonists of the thyrotropin-releasing hormone receptor (TRHR) signaling pathway (AID 1346877; active = well fitted inhibition curve with a large enough effect in the repeat runs, not every such curve was filed as active; also: series mostly up to about 51 µM). Put shortly: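 Intracellular calcium fluorescence, read kinetically every second over 3 min, reports TRH-evoked signalling in HEK293 cells carrying TRHR. Test compounds were added 5 min ahead of a 1 nM TRH challenge.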

For experiment [10] the target is unchanged. As to the kind of experiment: qHTS assay to identify small molecule agonists of the thyrotropin-releasing hormone receptor (TRHR) signaling pathway (AID 1346891; calls by dose curve;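 also: HEK293 cells expressing TRHR with calcium dye readout; series mostly up to about 58 µM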). Put shortly:
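Agonist-mode calcium mobilisation screen: TRHR-transfected HEK293 cells cultured overnight (18 h), dye-loaded for 2 h at 37 °C, exposed to compounds, and monitored by fluorescence for 3 min.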

Experiment [11] can be described thus: Human pregnane X receptor (PXR) small molecule agonists, qHTS cell viability counter screen (AID 1346977). Also: nearly all actives have a fitted effect of over 50% in size. Also: potency is read from the fitted curve at half-maximal effect. Put shortly:
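Measures live-cell protease fluorescence (CellTiter-Fluor) in PXR-Luc HepG2 cells treated 24hr with compounds at 37C. Cells had 5hr to attach before pin transfer of DMSO solutions.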

Experiment [12] can be described thus: Caspase-3/7 induction in HepG2 cells by small molecules, qHTS assay (AID 1346978). Also: nearly all actives have a fitted effect of over 15% in size. Put shortly:
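Caspase-3/7 induction was measured by Caspase-Glo 3/7 luminescence (30 min, room temperature) after a 17 hr compound exposure of wild-type HepG2 cells seeded at 2,000 per well and pre-incubated 5 hr.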

Experiment [13] can be described thus: Caspase-3/7 induction in CHO-K1 cells by small molecules, qHTS cell viability counter screen (AID 1346979). Also: nearly all actives have a fitted effect of over 35% in size. Also: potency is read from the fitted curve at half-maximal effect. Put shortly:
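In the same wells as the caspase read, viability of compound-treated wild-type CHO-K1 cells was assessed using CellTiter-Fluor, added after 16hr at 37C and measured by fluorescence following 1hr further incubation.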

A short description of experiment [14]: Caspase-3/7 induction in HepG2 cells by small molecules, qHTS cell viability counter screen (AID 1346981). Also: nearly all actives have a fitted effect of over 30% in size. Also: potency is read from the fitted curve at half-maximal effect. As to activity change, negative = cytotoxicity: series mostly up to about 92 µM. Put shortly:
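HepG2, WT, 2,000 cells/well; 5 hr pre-incubation 37 C/5% CO2; compound pin-transferred from DMSO; 16 hr exposure; CellTiter-Fluor, 1 hr; fluorescence read.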

Experiment [15] concerns the target Nuclear receptor subfamily 1 group I member 2 (Homo sapiens) (UniProt O75469). Kind of experiment: Human pregnane X receptor (PXR) activation by small molecules, qHTS assay (AID 1346985). Also: nearly all actives have a fitted effect of over 40% in size. Also: potency is read from the fitted curve at half-maximal effect. Put shortly:
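DPX-2 cells (HepG2 co-transfected with a PXR response element and a CYP3A4-promoter luciferase construct) were seeded at 2,000 per well, rested 5 hr at 37C, then exposed to DMSO-dissolved compounds for 24 hr. Activation was read as luciferase luminescence.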

Experiment [16] deals with Cytochrome P450 2D6 (Homo sapiens) (UniProt P10635). As to the kind of experiment: Cytochrome P450 Family 2 Subfamily D Member 6 (CYP2D6) small molecule antagonists: luciferase reporter qHTS assay (AID 1671196). Also: nearly all actives have a fitted effect of over 50% in size. Also: potency is read from the fitted curve at half-maximal effect. As to activity change, negative = inhibition: series mostly up to about 120 µM. Put shortly:
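Read-out is luminescence from luciferin formed by CYP2D6 turnover of a proluciferin substrate, recorded as relative luminescence units. Reactions ran 1 h at room temperature after NADPH regeneration solution was added.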
A general note: In a reporter assay the amount or activity of a reporter protein is the signal.

Experiment [17] can be described thus: Caspase-3/7 induction in CHO-K1 cells by small molecules, qHTS assay (AID 1346980). Also: nearly all actives have a fitted effect of over 15% in size. Put shortly:
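Luminescent Caspase-Glo 3/7 read (30min, room temperature) quantified apoptosis induction. Cells were wild-type CHO-K1, treated with compound for 17hr at 37 C and 5% CO2.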

For experiment [18], the target named is Nuclear receptor subfamily 1 group I member 2 (Rattus norvegicus) (UniProt Q9R1A7). Kind of experiment: Rat pregnane X receptor (rPXR) activation by small molecules, qHTS assay (AID 1346983). Also: nearly all actives have a fitted effect of over 20% in size. Conditions: rPXR luciferase reporter cells, One-Glo luminescence, 24 h; hits give high values. Put shortly: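 Luminescent readout (One-Glo luciferase, 30 min room temperature) followed 24 hr compound treatment at 37 C of rPXR cells plated 2,000 per well and preincubated 5hr; qHTS format with compounds delivered in DMSO.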

Experiment [19] concerns the target Nuclear receptor subfamily 1 group I member 2 (Homo sapiens) (UniProt O75469). As to the kind of experiment: Human pregnane X receptor (PXR) small molecule agonists, qHTS assay (AID 1346982). Also: nearly all actives have a fitted effect of over 35% in size. Also: potency is read from the fitted curve at half-maximal effect. Put shortly:
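Luciferase signal from ONE-Glo (30 min, room temperature) measured activation of hPXR-driven CYP3A4 reporter expression in PXR-Luc HepG2 cells treated with compounds for 24 hr at 37 C.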
% is scaled to controls: 0 for no effect and ±100 for the full control effect.

Sequence of Nuclear receptor subfamily 1 group I member 2 (Rattus norvegicus) (Q9R1A7 whole entry, looked up): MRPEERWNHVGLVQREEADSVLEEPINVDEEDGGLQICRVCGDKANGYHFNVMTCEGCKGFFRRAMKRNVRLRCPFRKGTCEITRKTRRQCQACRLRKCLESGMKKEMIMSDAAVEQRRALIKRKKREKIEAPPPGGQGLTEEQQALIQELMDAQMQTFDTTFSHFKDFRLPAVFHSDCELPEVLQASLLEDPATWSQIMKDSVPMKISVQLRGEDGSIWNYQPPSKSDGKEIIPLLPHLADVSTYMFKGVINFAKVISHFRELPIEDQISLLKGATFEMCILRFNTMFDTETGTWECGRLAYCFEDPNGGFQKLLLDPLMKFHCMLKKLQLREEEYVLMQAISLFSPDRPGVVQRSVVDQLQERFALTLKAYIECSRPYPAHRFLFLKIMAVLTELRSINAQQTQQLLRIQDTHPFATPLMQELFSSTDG
Sequence of Cytochrome P450 2D6 (Homo sapiens) (P10635 whole entry, looked up): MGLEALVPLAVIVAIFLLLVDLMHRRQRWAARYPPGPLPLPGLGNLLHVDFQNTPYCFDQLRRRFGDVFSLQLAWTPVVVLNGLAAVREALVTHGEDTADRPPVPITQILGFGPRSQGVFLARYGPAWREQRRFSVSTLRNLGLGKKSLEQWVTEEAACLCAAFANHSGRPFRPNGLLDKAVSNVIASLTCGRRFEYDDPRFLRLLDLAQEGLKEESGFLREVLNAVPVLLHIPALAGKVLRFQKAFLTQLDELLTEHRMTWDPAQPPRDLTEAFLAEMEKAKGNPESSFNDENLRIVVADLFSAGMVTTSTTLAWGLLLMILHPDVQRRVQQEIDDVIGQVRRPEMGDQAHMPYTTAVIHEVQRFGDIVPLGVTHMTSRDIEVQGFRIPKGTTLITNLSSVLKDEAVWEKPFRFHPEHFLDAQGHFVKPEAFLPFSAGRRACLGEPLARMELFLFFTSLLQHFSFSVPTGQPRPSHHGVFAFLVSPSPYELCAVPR
Sequence of Nuclear receptor subfamily 1 group I member 2 (Homo sapiens) (O75469 whole entry, looked up): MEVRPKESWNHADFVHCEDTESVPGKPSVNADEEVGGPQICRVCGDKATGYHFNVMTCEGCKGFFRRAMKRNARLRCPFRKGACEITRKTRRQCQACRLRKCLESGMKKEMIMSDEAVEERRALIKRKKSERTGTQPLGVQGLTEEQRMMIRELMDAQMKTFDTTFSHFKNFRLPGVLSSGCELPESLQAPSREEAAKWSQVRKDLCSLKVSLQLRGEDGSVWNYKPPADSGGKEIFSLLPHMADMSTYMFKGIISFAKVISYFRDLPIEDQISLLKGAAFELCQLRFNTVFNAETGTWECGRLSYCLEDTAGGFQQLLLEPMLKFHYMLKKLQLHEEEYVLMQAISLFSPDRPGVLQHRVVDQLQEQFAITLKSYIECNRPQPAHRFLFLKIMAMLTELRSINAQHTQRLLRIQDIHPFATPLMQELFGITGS
Sequence of Thyrotropin-releasing hormone receptor (Homo sapiens) (P34981 whole entry, looked up): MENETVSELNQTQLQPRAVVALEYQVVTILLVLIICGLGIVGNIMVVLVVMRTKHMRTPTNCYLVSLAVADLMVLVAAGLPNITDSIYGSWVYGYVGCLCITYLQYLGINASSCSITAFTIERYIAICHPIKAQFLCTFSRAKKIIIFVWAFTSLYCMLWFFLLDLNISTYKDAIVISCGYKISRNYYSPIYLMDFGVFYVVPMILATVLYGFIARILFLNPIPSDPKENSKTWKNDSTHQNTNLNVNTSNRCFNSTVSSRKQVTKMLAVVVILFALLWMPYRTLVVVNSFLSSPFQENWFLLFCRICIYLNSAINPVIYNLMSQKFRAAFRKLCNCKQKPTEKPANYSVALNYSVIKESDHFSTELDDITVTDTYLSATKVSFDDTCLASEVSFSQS
Sequence of Progesterone receptor (Homo sapiens) (P06401 whole entry, looked up): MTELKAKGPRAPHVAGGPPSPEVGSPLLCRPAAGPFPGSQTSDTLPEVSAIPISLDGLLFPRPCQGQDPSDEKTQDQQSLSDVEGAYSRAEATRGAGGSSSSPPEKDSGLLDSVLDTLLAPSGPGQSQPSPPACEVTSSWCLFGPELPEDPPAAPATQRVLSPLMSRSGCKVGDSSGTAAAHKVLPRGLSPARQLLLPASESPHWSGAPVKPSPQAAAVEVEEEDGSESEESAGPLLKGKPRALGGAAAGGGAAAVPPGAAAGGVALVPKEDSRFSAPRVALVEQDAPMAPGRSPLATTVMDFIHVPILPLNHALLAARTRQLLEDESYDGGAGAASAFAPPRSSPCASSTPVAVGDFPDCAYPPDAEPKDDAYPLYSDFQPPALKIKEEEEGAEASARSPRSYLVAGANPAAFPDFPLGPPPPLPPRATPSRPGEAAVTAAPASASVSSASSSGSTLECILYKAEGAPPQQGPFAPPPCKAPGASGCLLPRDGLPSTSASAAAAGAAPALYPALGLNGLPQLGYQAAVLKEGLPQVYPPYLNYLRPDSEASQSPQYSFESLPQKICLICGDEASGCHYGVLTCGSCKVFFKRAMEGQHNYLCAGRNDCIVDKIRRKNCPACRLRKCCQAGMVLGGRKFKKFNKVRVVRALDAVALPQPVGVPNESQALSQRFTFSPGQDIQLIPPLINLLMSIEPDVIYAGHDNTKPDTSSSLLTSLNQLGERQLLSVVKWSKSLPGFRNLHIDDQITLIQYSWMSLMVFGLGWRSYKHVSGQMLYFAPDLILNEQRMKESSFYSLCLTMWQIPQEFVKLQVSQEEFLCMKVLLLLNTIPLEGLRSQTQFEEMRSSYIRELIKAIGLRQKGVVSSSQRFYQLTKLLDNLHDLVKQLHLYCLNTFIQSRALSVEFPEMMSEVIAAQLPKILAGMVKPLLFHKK

Consider `Cc1ccc(C(C)C)cc2c(C)ccc1-2`, for which the Potency result in experiment [1], in [2], in experiment [3], in experiment [4], in [5] and in experiment [6] was “inactive” each time. Also, the Potency result in experiment [7], in experiment [8], in [9], in [11], in experiment [12] and in experiment [13] was “inactive” throughout. Further, the Potency entry in [14] and in experiment [16] was “inactive” each time. Besides, in experiment [10], the result was inactive. Further, in [15], the Potency was 22.4 µM (active).
On to `NC[C@H]1O[C@H](O[C@H]2[C@H](O[C@@H]3O[C@H](CO)[C@@H](O)[C@H]3O)C(O)[C@H](N)C[C@@H]2N)[C@H](N)[C@@H](O)[C@@H]1O` (some centres undefined), for which the activity change, negative = cytotoxicity in experiment [1] was 3.36% [at 8.39 µM]; in [4], 12.4% [at 8.39 µM]; in experiment [5], 9.53% [at 8.39 µM]; in experiment [7], 21.1% [at 6.97 µM]; in [11], 22.9% [at 8.39 µM]; in experiment [13] it was 6.09% [at 8.39 µM]. Moreover, the activity change, negative = cytotoxicity in experiment [14] was 8% [at 8.39 µM]. Besides, the activation in experiment [2] is 14.9% [at 8.39 µM]; in experiment [8] it was 6.05% [at 6.97 µM]; in [10], -0.179% [at 5.23 µM]. Also, the activity change, negative = inhibition in experiment [3] was 0.98% [at 8.39 µM]; in [16], -0.538% [at 10.5 µM]. For the same molecule, the viability change, negative = cytotoxic in experiment [6] is -16.4% [at 6.97 µM]. Moreover, in experiment [9], the activity, negative = inhibition was 3.15% [at 4.65 µM]. Besides, the caspase activation in [12] was -1.04% [at 8.39 µM]. In [17], the caspase-3/7 activation was -0.0652% [at 8.39 µM]. In experiment [18], the max activation is 3.62%.
In the case of `CC(CCc1ccccc1)NCC(O)c1ccc(O)c(C(N)=O)c1` (centres undefined), the Potency in experiment [1] was 27.3 µM (active); in experiment [11], 43.3 µM (active); in [13], 43.3 µM (active); in experiment [14], 27.3 µM (active); in [16] it was 0.564 µM (active). Also, the Potency entry in experiment [2], in experiment [3], in [4], in experiment [5], in experiment [6] and in experiment [7] was “inactive” in each case. Further, the Potency result in [8], in experiment [9], in [17] and in [15] was “inactive” in each case. Further, the molecule was classed as inactive in experiment [10]. Further, the max activation in experiment [18] is -0.392%.
`COc1ccc(NC(=O)CC(C)=O)cc1`: the Potency entry in experiment [1], in [2], in experiment [3], in experiment [4], in experiment [5] and in experiment [6] was “inactive” throughout. Also, the Potency entry in experiment [7], in experiment [9], in [11], in [12], in [13] and in [17] was “inactive” in each case. Moreover, the Potency entry in [14], in [19] and in experiment [16] was “inactive” throughout. In experiment [10], the outcome was inactive.
Regarding `C=Cc1ccccc1C=C`, the Potency result in [1], in experiment [2], in [3], in experiment [4], in experiment [6] and in [7] was “inactive” in each case. For the same molecule, the Potency entry in [8], in experiment [9], in [11], in [13], in experiment [17] and in experiment [14] was “inactive” in each case. In addition, in [10], the outcome was inactive. Also, the Potency in [19] is 109 µM (active); in experiment [16], 79.4 µM (active).
In the case of `C=CC(C)(CCC=C(C)C)OC=O` (centres undefined), the Potency entry in experiment [1], in experiment [2], in [3], in experiment [4], in experiment [5] and in experiment [6] was “inactive” in each case. In addition, the Potency entry in [8], in experiment [11], in experiment [12], in experiment [13], in experiment [17] and in experiment [14] was “inactive” in each case. The Potency result in experiment [19] and in [16] was “inactive” throughout.
As to `CC1(C)CC(O)CC(C)(C)N1`, the Potency entry in [1], in experiment [2], in experiment [3], in experiment [4], in experiment [6] and in experiment [7] was “inactive” throughout. Also, the Potency entry in experiment [8], in experiment [9], in experiment [11], in [13], in [17] and in experiment [14] was “inactive” each time. The Potency result in experiment [16] is “inactive”. For the same molecule, in experiment [10], the molecule was called inactive.
Consider `Cc1c(F)c(N2CCNC(C)C2)cc2c1c(=O)c(C(=O)O)cn2C1CC1` (centres undefined), for which the Potency result in experiment [1], in [2], in experiment [3], in [4], in [5] and in experiment [6] was “inactive” throughout. Further, the Potency entry in experiment [7], in experiment [11], in [13], in experiment [17], in experiment [14] and in [19] was “inactive” in each case. Also, the Potency entry in [15] and in [16] was “inactive” each time. Moreover, in [18], the max activation was -0.343%.
